Assay results reported in the supplement of paper PMC6555819.

Experiments:
Experiment in all cases: PBM binding z-score (relative to random genomic background probes); higher = stronger binding; sequences stand for … in GC…GCGATTGACAGCGTAGAATGAAGG
[1] = system: FXR:RXRa (NR concentration 270 nM, RXRa partner concentration 90 nM)
Outline: (§1)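 Random background probes are the reference for binding z-scores. These scores derive from regression-normalized fluorescence on custom Agilent 4×180K protein-binding microarrays incubated 1 h with ligand-free nuclear receptor dimers. Binding was detected with antibodies against each partner (one per run).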

[2] = system: LXRa:RXRa (NR concentration 270 nM, RXRa partner concentration 90 nM)
Outline: as §1

[3] = system: LXRa homodimer (NR concentration 270 nM)
Outline: as §1

[4] = system: LXRb:RXRa (NR concentration 270 nM, RXRa partner concentration 90 nM)
Outline: as §1

[5] = system: LXRb homodimer (NR concentration 270 nM)
Outline: as §1

[6] = system: PPARg:RXRa 270nM:90nM, anti-RXR (NR concentration 270 nM, RXRa partner concentration 90 nM)
Outline: as §1

[7] = system: PPARg:RXRa 30nM:10nM, anti-RXR (NR concentration 30 nM, RXRa partner concentration 10 nM)
Outline: as §1

[8] = system: PPARg:RXRa 90nM:30nM, anti-RXR (NR concentration 90 nM, RXRa partner concentration 30 nM)
Outline: as §1

[9] = system: PPARg:RXRa DBDmut IVT, anti-RXR (DBD mutation: RXRa K156A/R161A, NR concentration 270 nM, RXRa partner concentration 90 nM)
Outline: as §1

[10] = system: PPARg:RXRa IVT, anti-PPARg (NR concentration 270 nM, RXRa partner concentration 90 nM)
Outline: as §1

[11] = system: PPARg DBDmut:RXRa IVT, anti-PPARg (DBD mutation: PPARg1 K132A/R137A, NR concentration 270 nM, RXRa partner concentration 90 nM)
Outline: as §1

[12] = system: PPARg DBDmut IVT, anti-PPARg (DBD mutation: PPARg1 K132A/R137A, NR concentration 270 nM)
Outline: as §1

[13] = system: PPARg homodimer (NR concentration 180 nM)
Outline: as §1

[14] = system: PXR homodimer (NR concentration 270 nM)
Outline: as §1

[15] = system: RARa homodimer (NR concentration 270 nM)
Outline: as §1

[16] = system: RARb:RXRa (NR concentration 270 nM, RXRa partner concentration 90 nM)
Outline: as §1

[17] = system: PPARa:RXRa (NR concentration 270 nM, RXRa partner concentration 90 nM)
Outline: as §1

[18] = system: PPARg:RXRa (NR concentration 180 nM, RXRa partner concentration 90 nM)
Outline: as §1

[19] = system: PXR:RXRa (NR concentration 270 nM, RXRa partner concentration 90 nM)
Outline: as §1

[20] = system: RARa:RXR (NR concentration 270 nM, RXRa partner concentration 90 nM)
Outline: as §1

Sequence	PBM binding z-score [1]	PBM binding z-score [2]	PBM binding z-score [3]	PBM binding z-score [4]	PBM binding z-score [5]	PBM binding z-score [6]	PBM binding z-score [7]	PBM binding z-score [8]	PBM binding z-score [9]	PBM binding z-score [10]	PBM binding z-score [11]	PBM binding z-score [12]	PBM binding z-score [13]	PBM binding z-score [14]	PBM binding z-score [15]	PBM binding z-score [16]	PBM binding z-score [17]	PBM binding z-score [18]	PBM binding z-score [19]	PBM binding z-score [20]
TGAATGAGGTTAAAGGTCAGGGAACGTGGCGTCG	7.23	6	2.34	5.35	1.05	9.95	12.2	12.1	3.7	6.46	1.94	1.25	5.36	1.01	3.29	5.08				
CGAACTAGGTCAAAGGTCAGTGAAAGGCGACGTA	7.45	6	2.09	5.55	0.335	11.3	12.7	14	8.37	9.1		4.58	5.51	0.306	2.87					
TCGAGTAGGTTACGGGAGCATTCAGGGATGAAGA	0.293	0.0567	-0.651	0.0342		2.09	1.25	1.7	2.84	3.32			-0.122	-0.797	-0.752	0.692	1.82	1.59	0.0708	0.667
CCTTACAGGTCACGAGGTTATAGCACGACGAGCG	7.41	5.59	2.37	4.42	0.788	6.56	3.71	5.37	5.46	6.09	1.32	1.39	3.54	0.719	1.27	5.31		7.55	4.58	5.38
CCGAGTAGGTTACGAGGGGGCATCCAGTGCGAAT	1.87	6.84	1.45	5.77		3.34	0.797	2.31	4.1	4.45			1.63	2.67	0.122	2.1	3.24	2.67	4.3	2.86
CTAAGTAGGTTAAGGGGGTCATTCAGTTTGAAAG	5.01	4.96	3.1	6.08		7.83	6.33	8.16	7.83	7.65			3.59	11.4	1.86	3.43	6.01	8.37	5.74	5.63
CTATGTAGCTTAAGGGGGTCATTCAGTTTGAAAG	4.38	4.44	3.06	6.2		4.6	2.16	3.67	2.86	4.78			3.12	10	1.84	3.33	5.27	3.24	5.52	5.18
AGTGAAAGTTCAGGACGAGGTAACGTAAAGCACG	3.78	3.69	1.17	1.94	0.34	4.03	1.48	2.89	-0.565	1.36	0.759	0.589	1.57	1.41	0.544	4.14		3.61		2.9
TCGAGTAGGTTTCGGGGGCATTCAGGGATGAAGA	2.38	2.27	0.973	4.48		2.99	2.29	2.8	2.63	3.84			1.79	2.07	0.713	1.67	2.96	1.4	2.62	2.22
CGTCCAAGGTCCATGCTAGGTCAGTGAAAGCATT	0.162	3.49	0.25	0.906	-0.855	-0.317	-0.678	-0.366	0.0985	0.351	-0.956	-1	0.21	-0.0884	-0.265	1.7		-0.453	0.422	1.35
CCGACTGGGTCAAAGGTTACCATACTCAGTACGA	4.79	4.3	0.367	4.02	-0.508	10.2	9.87	11.1	6.05	7.26	1.18	0.000446	1.89	-0.223	0.785	4.1		12	5.14	
CCGAGTAGGTTACGGGGGGGCATTCAGTGCGAAT	4.53	6.83	3.13	7.21		4.46	2.55	3.84	5.07	5.61			4.19	7.32	2.21		3.74	4.54	5.79	4.18
CCGAGTGGGTTACGAGGGGGCATTCAGTGCGAAT	2.73	6.93	0.977	5.8		2.54	0.567	1.74	3.36	3.81			1.4	5.23	-0.433	1.65	3.08	1.75	4.8	2.53
CCGAGTAGGTTACGAGGGGGCGTTCAGTGCGAAT	1.13	6.33	0.912	5.52		3.17	0.694	2.26	5	4.63			1.55	3.24	0.353	1.72	3.11	2	4.3	2.59
CCGAGTAGGTTACGAGTGGGCATTCAGTGCGAAT	0.0253	3.62	-0.367	0.771		1.33	-0.376	0.662	4.82	3.49			0.313	-0.15	-0.322	0.921	1.09	0.765	0.0829	0.124
TCATATAGGTAAAAGGTCAAAGTCGGTGTGGTAA	6.77	6.41	4.99	5.78	2.43	10.5	10.9	12.4	5.65	6.93	2.69	3	5.82	2.41	4.73	4.88			5.94	

Sequence	PBM binding z-score [1]	PBM binding z-score [2]	PBM binding z-score [3]	PBM binding z-score [4]	PBM binding z-score [5]	PBM binding z-score [6]	PBM binding z-score [7]	PBM binding z-score [8]	PBM binding z-score [9]	PBM binding z-score [10]	PBM binding z-score [11]	PBM binding z-score [12]	PBM binding z-score [13]	PBM binding z-score [14]	PBM binding z-score [15]	PBM binding z-score [16]	PBM binding z-score [17]	PBM binding z-score [18]	PBM binding z-score [19]	PBM binding z-score [20]
TCTTGTAGGTCAAAGGTTAAGAAAGCCGAAGCCT	7.08	6.11	2.09	5.26	1.73	10.7	11.9	12.2	7.87	8.59	1.61	1.68	3.23	0.389	0.512	5.12			5.44	
CTATGTAGGTTAAGGGGGTCATCCAGTTTGAAAG	4.86	4.86	2.5	6.27		7.67	6.02	7.82	7.02	7.73			3.6	9.26	1.05	3.65	6.19	8.53	5.82	5.73
CCTACTGGGCCAATGTCATTGATCAGTCAAAGCA	-0.931	-0.71	-0.956	-0.421	-0.826	0.774	-0.129	0.12	3.94	2.99	-0.0732	-0.746	-0.246	-0.747	-1.11	0.363		0.865	-0.427	-0.51
CATCCAAGGTCAAAGGTCAGTGAAGAGATGACGG	8.63	7.28	5.11	7.03	3.15	9.75	8.73	10.8	4.07	6.54	2.71	3.63	5.52	2.53	3.93			11.1	7.36	
TAGCCTAGGTCATTGTGCCAGTATAGTACGCATC	4.04	3.2	1.08	2.51	0.948	2.79	0.475	2.19	2.37	3.23	-0.0725	0.703	0.97	0.0622	-0.0989	3.44		2.89	1.47	1.89
CAAACTAGGTCACGAAAGGTCAAAGTGGAATGAC	7.59	8.25	7.92	7.19	2.79	8.11	7.1	8.54	8.3	9.14	4.86	3.3	6.09	2.33	4.81	5.72		10.6	7.22	7.85
TCGAGAAGGTTACGGGGGCATTCAGGGATGAAGA	4.57	4.21	0.687	5.72		5.94	4.28	5.29	3.48	4.73			1.82	1.24	0.65	3.65	5.32	6.1	3.71	3.78
CTATGTAGGTAAAGGGGGTCATTCAGTTTGAAAG	4.07	4.67	2.77	5.98		7.12	4.91	6.93	6.89	7.06			3.59	10.7	1.83		5.92	7.28	5.82	6.13
CCGAGTAGGTTACGAGGGGGAATTCAGTGCGAAT	0.932	1.98	0.178	3.04		2.55	0.623	1.37	4.48	4.06			0.811	0.309	0.123	1.26	2.28	1.76	1.55	1.23
TTACCAAGGTGAAAGGTCATTGATGCACGCCTTG	6.65	6.17	4.61	5.39	1.12	9.21	9.49	10.9	2.98	6.12	1.63	2.28	5.67	2.25	2.09	4.86			6.35	
CCGAGTAGGTTACCAGGGGGCATTCAGTGCGAAT	2.76	7.81	3.59	6.85		3.31	0.696	2.27	3.65	4.24			1.99	5.81	0.502	2.33	3.43	2.1	4.73	2.91
TCAAGTAGGTTACGGGGGCATTCAGGGATGAAGA	3.28	3.4	1.53	5.4		7.05	6.15	6.95	6.98	7.48			3.45	2.97	1.26		4.49	7.97	3.45	3.18
CTATGTAGGTTAAGGAGGTCATTCAGTTTGAAAG	3.87	4.84	4.54	3.92		5.71	3.14	5.11	7	7.07			2.9	12	0.704		5.23	6.14	5.67	4.51
TCATATAGGTCAAAGGTGAAAGTCGGTGTGGTAA	7.15	6.06	2.14	5.58	1.91	9.8	10.4	11.4	8.06	7.84	1.77	2.53	3.28	1.13	1.6	4.89			5.31	
ATATGTAGGTGAAGGGTCATTCAGGTTGGTTCGC	4.21	4.29	1.74	3.78	1.03	11.2	11.3	12.7	8.51	8.85	6.44	4.69	6.22	2.24	1.46	3.3			5.27	5.79
CTTACTGGGCCAAAGGTCATTGATTCCAATGCTC	5.59	5.54	4.28	5.06	0.936	11.2	14.3	13.6	7.41	8.39	2.55	2.05	5.08	2.72	1.85	4.62			5.66	7.06
